Hits are enriched below; roughly 27% of the tested compounds scored in any of these assays.
CYP2C9 act: increases human cytochrome P450 2C9 activity | activation factor at 5 µM | P11712 | AID 1024 | actives 1.4% (n = 96,000) | recombinant CYP2C9, luciferin-H conversion, luminescence; hits give high values; factor 1 = untreated enzyme, 0 = blocked;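 active = activation factor of 2 or more for CYP2C9 at a 5 µM dose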;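 note: 0 = sulfaphenazole-blocked wells and 1 = vehicle-only wells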
CYP2C19 act: activators of human cytochrome P450 2C19; AID 1025; P33261; recombinant CYP2C19, luciferin-H EGE luminescence; hits give high values; 0 = fully inhibited enzyme, 1 = untreated enzyme; 96,000 tested, under 10 active; activation factor at 5 µM;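 active = activation factor of at least 2 at 5 µM in the primary screen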;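 note: 0 = wells with 2.5 mM tranylcypromine and 1 = vehicle-only wells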
PTK2B oligo ant: antagonists of human Pyk2 oligomerization | Q293 cells, Pyk2 FERM NanoBiT luminescence; hits give low values | AID 1347419 | actives 0.83% (n = 99,000) | z-score (the deposit names both 25 µM and 10 µM);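 active = Z-score of -3 or lower, scaled per plate to the spread of control and sample wells; inactive = z-score above -3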;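 note: negative z-score means lost luminescence so less FERM oligomerization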
Target sequence (Q14289 whole entry, looked up): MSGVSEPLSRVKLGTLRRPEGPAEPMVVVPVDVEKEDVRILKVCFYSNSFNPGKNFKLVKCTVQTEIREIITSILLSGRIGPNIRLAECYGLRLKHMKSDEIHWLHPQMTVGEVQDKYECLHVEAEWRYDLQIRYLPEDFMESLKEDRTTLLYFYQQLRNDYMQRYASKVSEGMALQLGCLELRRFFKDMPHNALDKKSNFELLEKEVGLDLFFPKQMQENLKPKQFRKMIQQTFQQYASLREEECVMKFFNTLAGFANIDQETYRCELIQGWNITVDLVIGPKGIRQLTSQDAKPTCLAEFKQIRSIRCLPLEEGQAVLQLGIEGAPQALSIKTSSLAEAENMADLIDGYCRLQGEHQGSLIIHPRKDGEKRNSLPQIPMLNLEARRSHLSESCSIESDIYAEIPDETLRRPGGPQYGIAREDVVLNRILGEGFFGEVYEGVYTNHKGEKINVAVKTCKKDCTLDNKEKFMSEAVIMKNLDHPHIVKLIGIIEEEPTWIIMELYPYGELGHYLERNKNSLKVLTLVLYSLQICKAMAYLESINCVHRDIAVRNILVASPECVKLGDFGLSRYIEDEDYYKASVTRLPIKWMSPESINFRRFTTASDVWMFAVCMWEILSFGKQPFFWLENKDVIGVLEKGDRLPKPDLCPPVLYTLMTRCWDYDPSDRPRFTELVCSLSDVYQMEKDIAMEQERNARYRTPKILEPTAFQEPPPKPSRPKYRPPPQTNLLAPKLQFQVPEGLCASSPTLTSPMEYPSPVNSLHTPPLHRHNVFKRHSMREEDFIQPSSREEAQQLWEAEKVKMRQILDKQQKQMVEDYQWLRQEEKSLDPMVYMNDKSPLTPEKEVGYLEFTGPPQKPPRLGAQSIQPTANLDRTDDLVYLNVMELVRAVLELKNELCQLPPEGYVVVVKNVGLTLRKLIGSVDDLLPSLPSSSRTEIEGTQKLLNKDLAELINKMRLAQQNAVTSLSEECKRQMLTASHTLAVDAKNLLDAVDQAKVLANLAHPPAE
Cav32 inh: inhibitors of human Cav3.2 T-type calcium channel. Cav3.2-expressing cells, Fluo-4 calcium fluorescence FDSS; hits give low values. B-score at 10 µM. actives 4% (n = 100,000). AID 449739;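 active = single-dose well whose peak fluorescence ratio is a statistical outlier from its plate by either plate-standardised score or position-corrected B-score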
CYP2C9 inhib: inhibitors of human CYP2C9; P11712; CYP2C9 Supersomes, luciferin-H conversion, luminescence; inhibition, % at 5 µM; actives 20% (n = 96,000); AID 777;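 active = blocking of liver enzyme CYP2C9 beyond about 50% at 5 µM, limit read from the data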
CYP2C19 inh: blocks human cytochrome P450 2C19. P33261. CYP2C19 Supersomes, luciferin-H EGE luminescence, 30 min. inhibition, % at 5 µM. actives 21% (n = 96,000). AID 778;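 active = CYP2C19 inhibition above a set limit at 5 µM in the primary screen, cut at about 50% in these data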;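 note: plate controls were negative control wells for no effect and 2.5 mM tranylcypromine positive control for full effect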
Numbers without * were called inactive; nt = no result given.

SMILES	CYP2C9 act	CYP2C19 act	PTK2B oligo ant	Cav32 inh	CYP2C9 inhib	CYP2C19 inh
COCCOC(=O)c1c(C)oc2ccc(OC(=O)c3cccs3)cc12	0	0.3	1.55	0.221	97.5*	71.3*
CC(=O)NC(Cc1c[nH]c2ccccc12)C(=O)N1CCc2ccccc2C1 (centres undefined)	0.5	0.2	-0.21	0.555	46.9	75.4*
Cc1ccc(S(=O)(=O)NC(C(=O)OCC(=O)NC2CCS(=O)(=O)C2)C(C)C)cc1 (centres undefined)	1	1	0.35	nt	2.8	-2.8
Cc1cccc(S(=O)(=O)NCCC(=O)OC(C)C(=O)NC(=O)NC2CCCCC2)c1 (centres undefined)	0.4	0.9	0.18	-7.8*	56.3*	13.9
O/N=C/c1cc(Cl)ccc1OCc1cccc2ccccc12	0.2	0.5	nt	-1.91	76.0*	52.7*
CCOc1ccc(C(=S)N2CCOCC2)cc1OCC	1.4	1.2	2.33	0.055	-44.0	-16.7
O=C1CCCN1c1ccc(S(=O)(=O)Oc2ccc(Cl)cc2)cc1[N+](=O)[O-]	0.8	0.5	1.34	-3.96	20.2	49.5
O=S(=O)(N/N=C/c1cn(Cc2ccccc2)c2ccccc12)c1ccccc1	0.1	0.9	-0.71	-2.47	87.1*	14.0
CC1CN(S(=O)(=O)c2ccc(NC(=O)c3cc(-c4ccccc4O)n[nH]3)cc2)CC(C)O1 (centres undefined)	0.5	0.8	-3.07*	-0.912	46.8	21.0
O=C(CSc1ccc2nnc(-c3cccnc3)n2n1)NCc1ccc2c(c1)OCO2	0.9	1.1	nt	0.563	11.2	-13.2
CCCCN(CC)C(=O)Cc1ccccc1OC	1.1	0.6	-0.08	0.000882	-11.1	37.5
COc1ccccc1NC(=O)C(C)NS(=O)(=O)c1ccc(F)cc1 (centres undefined)	3*	0.5	0.07	0.354	-204.6	53.4*
Nc1nnc(SCC(=O)c2ccc3ccccc3c2)s1	0.6	0.2	nt	nt	37.5	77.7*
O=C(CC1Oc2ccc(Cl)cc2NC1=O)NC1CCCCCC1 (centres undefined)	1.3	1	nt	-0.409	-27.4	1.0
O=C(NCCN1CCOCC1)c1cn(-c2ccccc2)nc1-c1cccs1	1	0.9	0.56	nt	4.6	9.8
COc1cc(C(=O)Nc2ccc3c(c2)OCCO3)ccc1-n1cnnn1	1.1	0.6	0.84	0.586	-8.9	45.0
CCCCc1[nH]nc2c1C1(C(=O)N(CC)c3ccccc31)C(C#N)=C(N)O2 (centres undefined)	1.1	1	-0.2	1.86	-10.2	-2.7
Cc1cc(=O)n2[nH]c(-c3ccc(F)cc3)nc2n1	0.8	0.8	0.37	-0.244	15.9	16.7
Cc1ccc(-c2nnc(N3CCCCC3)c3ccccc23)cc1S(=O)(=O)N(C)C	0.5	0.8	-0.08	-1.06	47.7	20.5
Cn1c(=O)c2ncn(CC(=O)Nc3cccc(-c4nc5ccccc5s4)c3)c2n(C)c1=O	0.5	0.8	-0.67	0.0657	50.5*	22.3
O=C(c1ccc(Cl)c(S(=O)(=O)N2CCCCCC2)c1)N1CCN(c2ccccn2)CC1	0.4	0.7	-1.26	-2.09	56.8*	25.2
Fc1ccccc1N1CCN(CC2CC3C=CC2C3)CC1 (centres undefined)	0.9	0.7	0.83	0.349	5.3	26.4
Cc1ccc(Cc2cnc(NC(=O)/C(C#N)=C/c3ccc(-c4ccccc4[N+](=O)[O-])o3)s2)cc1	0.5	0.9	-2.3	nt	54.5*	9.2
CSc1ccc(N2C(=O)NC3(CCCCC3)C2=O)cc1	1.1	0.3	-0.18	-0.485	-7.6	70.5*
CCCCn1c(C)cc(C)c(S(=O)(=O)c2ccccc2C)c1=O	0.6	0.5	-1.49	-2.86	40.6	53.3*
COc1cccc(-c2nnc(SCC(N)=O)n2-c2ccc(Cl)cc2)c1	0.8	0.8	-0.44	0.0544	21.3	16.8
C=CCNc1nc(N2CCCCC2)c(C#N)c2c1CN(Cc1ccccc1)CC2	0.1	0.4	-0.28	-0.0457	90.3*	61.6*
O=S(=O)(Nc1cccnc1)c1cccs1	0.9	1	-0.23	0.478	7.8	-2.5
COC(=O)c1ccccc1NC(=O)CSc1nc(N)cc(N)n1	0.9	0.7	nt	1.05	5.6	34.3
COc1ccccc1C(=O)N1C(CC(=O)Nc2cc(Cl)ccc2C)C(=O)NC2CCCCC21 (centres undefined)	0.7	0.7	-1.35	-1.33	25.8	34.0

Screens (PubChem BioAssay)
